# About 83,000 compounds went through this panel and 20% of them were active in at least one assay; those are over-represented in the sample as a whole.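 Interpretation: 100, growth as untreated; towards 0, rising growth inhibition; 0, no net growth; 0 to -100, cell death. Compounds scoring below 10 were considered active.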 The source made the active and inactive calls.
# Tested on: MDA-MB-468 breast
# Assay: NCI-60 one-dose screen, 48 h (100 = growth as untreated, 0 = no growth, -100 = all killed)
# Details: 10 µM unless noted
row,SMILES,growth
1,COc1ccc2c3c([nH]c2c1)C(=O)c1nc(C)ccc1C3=O,14.8% (inactive)
2,Cn1c([N+](=O)[O-])cnc1C=C1C(=O)c2ccccc2C1=O,51.3% (inactive)
3,Cc1ccc(-c2nc(C#N)c(S(=O)(=O)NCCO)o2)cc1,37.1% (inactive)
4,NC(=O)c1ccc(-c2cccc3c(=O)nc(N4CCOCC4)oc23)cc1,105% (inactive)
5,COc1ccc(/C=C/c2nc3ccccc3nc2/C=C/c2ccc(OC)cc2)cc1,88.1% (inactive)
6,Clc1cc(Cl)cc(-c2cnc3nonc3n2)c1,82% (inactive)
7,C#CC[C@@H]1C[C@]2(C)[C@H]3CC=C4[C@H]5[C@@H](C)[C@H](C)CC[C@]5(C(=O)NCCCCN)CC[C@@]4(C)[C@]3(C)CC[C@H]2C(C)(C)[C@H]1OC(C)=O,81% (inactive)
8,CNC(=O)c1c(NC(=O)c2ccc(C(C)(C)C)cc2)sc2c(CN(C)C)c(O)ccc12,-60.5% (active)
9,O=C(Nc1ncccc1OCc1ccccc1)NC1CCCCCC1,75.5% (inactive)
10,N=C1C=C(N)C(=O)c2ccccc21,-85.6% (active)
11,OCC(O)c1nc2ccc3[nH]ncc3c2c2c1CCCC2 (stereo not given),-28.1% (active)
12,Clc1ccccc1CNc1c2ccccc2nc2ccccc12,-27.9% (active)
13,CCc1ccc(-c2ccc(COc3ccc(CC4SC(=O)NC4=O)cc3)cc2)cc1 (stereo not given),35.3% (inactive)
14,CS(=O)(=O)c1ccc(-c2nn(-c3ccccc3)cc2/C=N/NC(=O)c2nc(N)n[nH]2)cc1,98.2% (inactive)
15,Oc1ccc(-c2nnc(SCc3ccc(O)c4ncccc34)n2-c2ccccc2)cc1,-13.6% (active)
16,CCOC(=O)Nc1nccs1,120% (inactive)
17,Cc1cc(N=O)cc(C(C)(C)C)c1O,91% (inactive)
18,Cc1cc(NCCCCNc2ccnc3cc(Cl)ccc23)nc(Nc2ccc(C(=O)N3CCCCC3)cc2)n1,-42.3% (active)
19,S=C1SCN(Cc2ccccc2)CN1Cc1ccccc1,38.5% (inactive)
20,COc1cnc2c(c1)C(=O)c1c-2n(CCCN2CCC(N)CC2)c(=O)c2cc([N+](=O)[O-])ccc12,74% (inactive)
21,CC1C(=NC(=O)c2cnccn2)C(C)C(c2ccc(Cl)cc2)NC1c1ccncc1 (stereo not given),92.9% (inactive)
22,CCN(CC)CCOc1ccc2ccc(=O)oc2c1,86% (inactive)
23,O=C(/C=C/c1cn(-c2ccccc2)nc1-c1ccccc1)OCc1cn(-c2cccc([N+](=O)[O-])c2)nn1,107% (inactive)
24,Nc1nc(N)c2c(n1)NC(c1ccc(C(F)(F)F)cc1)CC(c1ccc(Nc3nc(NCCO)nc(Nc4ccc(Cl)cc4)n3)cc1)=N2 (stereo not given),-84.7% (active)
25,Clc1ccc(-c2nnc(-c3cccc4ccccc34)o2)cc1,19.1% (inactive)
